This passage reports Potency and activity change, negative = inhibition results from PubChem BioAssay (NCATS).

Several values for one entry are separate records, joined by “and”; a condition that tells them apart may be missing. Identical values can stand only once. Inconclusive results are not listed. A number with no mark means an inactive call. Activity calls are given as the source filed them. Unless noted, calls come from the whole dose curve.

A short description of one test: Cell Viability - HepG2 (AID 433).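 Note: potency is the fitted concentration of half-maximal effect; cells exposed to compound for 40 hours; potency for ATP loss meaning cytotoxicity.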 Particulars: qHTS. Put shortly:
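HepG2 cells, 1500 per well, treated 40 hr at 37 °C in complete medium; viability from intracellular ATP by CellTiter-Glo luminescence. Normalized to DMSO and 100 uM tamoxifen; AC50 from Hill fit of qHTS concentration-response.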
(In general: qHTS replaces the single test concentration by a dilution series.)
Take `CN(C)CCC(c1ccc(Cl)cc1)c1ccccn1` (stereo not given): the Potency was over 92 µM.

On to `COc1cc(CNC(=O)CCCC/C=C/C(C)C)ccc1O`, for which the Potency is over 92 µM.

As for `O=c1cc(-c2ccccc2)oc2ccccc12`, the Potency is over 92 µM.

On to `c1ccc2sc(SSc3nc4ccccc4s3)nc2c1`, for which the Potency was over 92 µM.

`Nc1ccc(O)c([N+](=O)[O-])c1`: the Potency was over 92 µM.

For `Nc1ccc([N+](=O)[O-])cc1O`, the Potency is over 92 µM.

On to `O=C(O)c1cc(O)c(O)c(O)c1`, for which the Potency was over 92 µM.

As for `NCCO`, the Potency was over 92 µM.

As to `CC(C)NCC(O)COc1cccc2ccccc12` (stereo not given), the Potency is over 92 µM.

Regarding `N=C1N=C(N)c2cc3ccccc3cc21`, the Potency is 54.6 µM (active).

Consider `S=c1[nH]c2ccccc2s1`, for which the Potency was over 92 µM.

`CCCOC(=O)c1ccc(O)cc1`: the Potency was over 92 µM.

For `CN1CCC[C@H]1c1cccnc1`, the Potency is over 92 µM.

`O=C(O)/C=C\C(=O)O`: the Potency was over 92 µM.

As to `C#C[C@]1(O)CC[C@H]2[C@@H]3CCc4cc(O)ccc4[C@H]3CC[C@@]21C`, the Potency is over 92 µM.

`CCCCCCCCCCCCCCCCCC(=O)O`: the Potency is over 92 µM.

Consider `Nc1nc2ccc([N+](=O)[O-])cc2s1`, for which the Potency was over 92 µM.

A further test is described as follows: Cell Viability - MRC5 (AID 434).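 Note: potency is the fitted concentration of half-maximal effect; cells exposed to compound for 40 hours at 37 °C; potency reflects cytotoxicity seen as loss of intracellular ATP.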 Conditions: MRC5 lung fibroblast viability, qHTS. Put shortly:
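qHTS cytotoxicity in human lung fibroblast MRC5 cells; 40 hr treatment, 37 °C; cellular ATP by luciferase luminescence; DMSO = 0%, 100 uM tamoxifen = 100% inhibition; Hill-fit AC50.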
Consider `CN(C)c1ccc(N=NS(=O)(=O)O)cc1`, for which the Potency was over 92 µM.

For `CN(C)CCC(c1ccc(Cl)cc1)c1ccccn1` (stereo not given), the Potency is over 92 µM.

On to `COc1cc(CNC(=O)CCCC/C=C/C(C)C)ccc1O`, for which the Potency was over 92 µM.

In the case of `O=c1cc(-c2ccccc2)oc2ccccc12`, the Potency was over 92 µM.

On to `c1ccc2sc(SSc3nc4ccccc4s3)nc2c1`, for which the Potency was over 92 µM.

With `Nc1ccc(O)c([N+](=O)[O-])c1`, the Potency is over 92 µM.

On to `Nc1ccc([N+](=O)[O-])cc1O`, for which the Potency was over 92 µM.

As to `O=C(O)c1cc(O)c(O)c(O)c1`, the Potency is over 92 µM.

With `NCCO`, the Potency is over 92 µM.

In the case of `CC(C)NCC(O)COc1cccc2ccccc12` (stereo not given), the Potency was over 92 µM.

On to `S=c1[nH]c2ccccc2s1`, for which the Potency was over 92 µM.

Regarding `CCCOC(=O)c1ccc(O)cc1`, the Potency was over 92 µM.

For `CN1CCC[C@H]1c1cccnc1`, the Potency was over 92 µM.

Turning to `O=C1CN(/N=C/c2ccc([N+](=O)[O-])o2)C(=O)N1`, the Potency was over 92 µM.

For the molecule `O=C(O)/C=C\C(=O)O`, the Potency is over 92 µM.

As to `CCCCCCCCCCCCCCCCCC(=O)O`, the Potency was over 92 µM.

On to `Nc1nc2ccc([N+](=O)[O-])cc2s1`, for which the Potency was over 92 µM.

The nature of the next test: Cell Viability - SK-N-SH (AID 435).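 Note: potency is the fitted concentration of half-maximal effect; compound exposure lasted 40 h at 37 °C.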 Conditions: SK-N-SH neuroblastoma cell viability qHTS. Put shortly: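 SK-N-SH neuroblastoma cells (1500/well) treated 40 h at 37 °C in complete medium; viability read as cellular ATP by CellTiter-Glo luminescence. Normalized to DMSO and 100 uM tamoxifen; AC50 from Hill fits of qHTS concentration-response.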
Regarding `CN(C)c1ccc(N=NS(=O)(=O)O)cc1`, the Potency is over 92 µM.

On to `CN(C)CCC(c1ccc(Cl)cc1)c1ccccn1` (stereo not given), for which the Potency is over 92 µM.

On to `COc1cc(CNC(=O)CCCC/C=C/C(C)C)ccc1O`, for which the Potency was over 92 µM.

`O=c1cc(-c2ccccc2)oc2ccccc12`: the Potency is over 92 µM.

`c1ccc2sc(SSc3nc4ccccc4s3)nc2c1`: the Potency was over 92 µM.

`Nc1ccc(O)c([N+](=O)[O-])c1`: the Potency was over 92 µM.

For the molecule `Nc1ccc([N+](=O)[O-])cc1O`, the Potency is over 92 µM.

On to `NCCO`, for which the Potency was over 92 µM.

In the case of `CC(C)NCC(O)COc1cccc2ccccc12` (stereo not given), the Potency was over 92 µM.

Take `N=C1N=C(N)c2cc3ccccc3cc21`: the Potency was 33.3 µM (active).

With `S=c1[nH]c2ccccc2s1`, the Potency is over 92 µM.

Regarding `CCCOC(=O)c1ccc(O)cc1`, the Potency is over 92 µM.

In the case of `CN1CCC[C@H]1c1cccnc1`, the Potency was over 92 µM.

Take `O=C(O)/C=C\C(=O)O`: the Potency is over 92 µM.

For `C#C[C@]1(O)CC[C@H]2[C@@H]3CCc4cc(O)ccc4[C@H]3CC[C@@]21C`, the Potency is 25.5 µM.

In the case of `CCCCCCCCCCCCCCCCCC(=O)O`, the Potency is over 92 µM.

Take `Nc1nc2ccc([N+](=O)[O-])cc2s1`: the Potency is over 92 µM.

Another test in a line: NFAT Signaling Pathway (AID 444; active = well fitted curve in either direction with a large enough effect, not every such curve was filed as active;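 note: carbachol stimulus at about its EC50 of 1 µM final; % is set by controls: 0 for no effect and ±100 for the full control effect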). Particulars: Jurkat NFAT-bla M1, carbachol, beta-lactamase ratio, 5 h; at 38 µM (top of the series) unless noted. Summed up: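 Read-out: CCF4 FRET ratio (460 nm/530 nm) after 1 h RT dye loading, used for %activity and AC50 from titration series. Cells: Jurkat NFAT-β-lactamase/M1 line, treated with compound plus 1 uM carbachol for 5 h, 37 °C.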
As for `O=C(O)c1cc(=O)c2ccccc2[nH]1`, the activity change, negative = inhibition is 13.2%.

Regarding `OC[C@H]1O[C@@H](n2cnc3c(Nc4ccccc4)ncnc32)[C@H](O)[C@@H]1O`, the activity change, negative = inhibition was 4.47% [at 17.2 µM].

In the case of `N.N.O=C(O)C1(C(=O)O)CCC1.[Pt]`, the activity change, negative = inhibition was 13.9%.

On to `O=C(Nc1ccccc1)c1cc([N+](=O)[O-])ccc1Cl`, for which the activity change, negative = inhibition is -5%.

With `O=C(O)Cc1ccc(-c2ccccc2)cc1`, the activity change, negative = inhibition is -2.29% [at 17.2 µM] and -12.1% [at 17.2 µM].

On to `CCCCCCCC/C=C\CCCCCCCC(=O)NCCO`, for which the activity change, negative = inhibition is -20.4%.

Regarding `Nc1nc(Cl)nc2c1ncn2[C@@H]1O[C@H](CO)[C@@H](O)[C@H]1O`, the activity change, negative = inhibition was 22.4% [at 17.2 µM].

For `CN1CCc2ccccc2Cc2[nH]c3ccccc3c2CC1`, the activity change, negative = inhibition is -7.31%.

For `COC1=C(OC)C(=O)c2ccccc2C1=O`, the activity change, negative = inhibition is -8.88%.

On to `Oc1cc2c(cc1O)CN(C(=S)NCCc1ccc(Cl)cc1)CCC2`, for which the activity change, negative = inhibition is -18.1%.

Take `Ic1ccc(N2CCN(Cc3c[nH]c4ncccc34)CC2)cc1`: the activity change, negative = inhibition is 0.65%.

As to `Cc1c(N)c(=O)n(-c2ccccc2)n1C`, the activity change, negative = inhibition is -9.93% [at 17.2 µM].

With `N#C/C(=C\c1c[nH]c2ccccc12)C(=O)c1ccc(O)c(O)c1`, the activity change, negative = inhibition was 0.356%.

Turning to `Nc1ccc(C(=O)O)c(O)c1`, the activity change, negative = inhibition is 10.1% [at 17.2 µM] and -5.83% [at 17.2 µM].
